In the library only some 3.9% were active in any assay of this set; here they are far more common.
SKKanGAS inh: blocks kanamycin growth of S. pyogenes SKKanGAS strain; BacTiter-Glo, 6 h; inhibition, % at 7.5 µM; 300,000 tested, 1.3% active;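 active means mean replicate score, as percent of positive control median, at least 50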;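 further: strain carries kanamycin resistance gene driven by streptokinase promoter and grows in 40 µg/ml kanamycin; loss of luminescence reflects streptokinase promoter inhibition or plain growth inhibition; 0% = median of DMSO wells and 100% = positive control at its reference dose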
WT yeast gro inh: growth inhibition of WT yeast, mitochondrial fusion screen; mitochondrial fusion phenotypic screen, WT strain; inhibition, % at 10 µM; 190,000 tested, 2.1% active; AID 1362; in the data active means inhibition above about 58%; tested in S. cerevisiae
Platelet DG rel: platelet dense granule release activity; human platelet-rich plasma, SFLLRN dense granule ATP release, luminescence; inhibition, %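 (compounds screened at 7.5 µM in platelet-rich plasma)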; 300,000 tested, 0.22% active; AID 1663;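 active means mean replicate score, as percent of positive control, at or above 50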
PHOSPHO1 block: inhibitors of human PHOSPHO1 phosphatase. inhibition, % at 13.3 µM. recombinant PHOSPHO1, absorbance phosphatase assay. AID 1565. Q8TCT1. 290,000 tested, 1.1% active; in the data active means inhibition above about 60%
Target sequence (Q8TCT1 whole entry, looked up): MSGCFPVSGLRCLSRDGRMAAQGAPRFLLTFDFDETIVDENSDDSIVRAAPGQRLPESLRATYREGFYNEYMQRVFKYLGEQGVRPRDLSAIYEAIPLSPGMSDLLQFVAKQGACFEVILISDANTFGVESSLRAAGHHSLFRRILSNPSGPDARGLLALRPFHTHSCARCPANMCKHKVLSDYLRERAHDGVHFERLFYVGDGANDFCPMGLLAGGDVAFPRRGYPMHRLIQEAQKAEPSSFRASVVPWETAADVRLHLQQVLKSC
TPT1 inhibitor: C. albicans TPT1 enzyme inhibition. recombinant caTPT1, FP RNA substrate dephosphorylation. inhibition, % at 5 µM. 300,000 tested, 0.81% active. AID 1962;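 active means inhibition above the mean of all tested compounds plus 3 SD, set per screening campaign, cut at about 24% in these data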;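 further: plate controls were DMSO alone for no effect and ferristatin control at 100 nM for full effect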
Rtt109 Vps75: blocks Candida albicans Rtt109/Vps75 acetyltransferase activity; Q5AAJ8; purified Rtt109/Vps75, ThioGlo CoA-SH fluorescence, 4 h; inhibition, % at 34.9 µM; 330,000 tested, 0.16% active; AID 540336;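 active means inhibition of at least 50% in every replicate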
Target sequence (Q5AAJ8 whole entry, looked up): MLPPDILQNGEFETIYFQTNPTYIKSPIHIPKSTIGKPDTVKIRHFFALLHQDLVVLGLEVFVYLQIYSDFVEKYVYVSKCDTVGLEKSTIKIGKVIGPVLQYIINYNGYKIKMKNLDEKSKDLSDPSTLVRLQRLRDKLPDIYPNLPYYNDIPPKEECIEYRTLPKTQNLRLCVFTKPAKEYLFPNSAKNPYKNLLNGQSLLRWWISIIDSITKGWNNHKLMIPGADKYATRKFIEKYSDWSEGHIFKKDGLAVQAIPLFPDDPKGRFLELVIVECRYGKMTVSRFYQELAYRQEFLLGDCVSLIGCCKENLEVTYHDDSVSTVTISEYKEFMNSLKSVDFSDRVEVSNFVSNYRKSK
The depositor's hits bear a star.

What do the screens show for `CC(=O)c1ccc(N2CCN(C(=O)c3ccccc3SCC(=O)NCc3ccco3)CC2)c(F)c1`?
Rtt109 Vps75: 8

How did CC[C@]12c3[nH]c4ccc(OC)cc4c3CCN1C(=O)C(CC(=O)NCCN1CCOCC1)C[C@@H]2C(=O)N1CCN(C(=O)c2ccco2)CC1 (some centres undefined) do in these assays?
Rtt109 Vps75: -6

Results for N#C/C(=C(/O)CN1CCN(c2ccccc2F)CC1)c1nc(-c2ccccc2)cs1 ?
SKKanGAS inh: 55*; WT yeast gro inh: 35; Platelet DG rel: 9; PHOSPHO1 block: 34; TPT1 inhibitor: 3; Rtt109 Vps75: -1

What do the screens show for `S=C(NCC1CCCO1)N1CCN(c2cccc(Cl)c2)CC1` (centres undefined)?
SKKanGAS inh: 1; WT yeast gro inh: 5; Platelet DG rel: -2; PHOSPHO1 block: -23; TPT1 inhibitor: 2

Results for COc1cc(OC)c2c(c1)C(=O)c1cc(OC)cc(OC)c1C2=O ?
SKKanGAS inh: 6; WT yeast gro inh: 87*; Platelet DG rel: -3; PHOSPHO1 block: 107*; TPT1 inhibitor: -12; Rtt109 Vps75: 2

How did CCCCCN1C(=O)/C(=C/c2c(N3CCc4ccccc4C3)nc3ccccn3c2=O)SC1=S do in these assays?
SKKanGAS inh: 5; Platelet DG rel: 3; TPT1 inhibitor: 82*; Rtt109 Vps75: -9

What do the screens show for `CSC1=N/C(=C\c2ccc(C)o2)C(=O)S1`?
SKKanGAS inh: 6; WT yeast gro inh: 12; Platelet DG rel: -8; PHOSPHO1 block: 92*; TPT1 inhibitor: 1; Rtt109 Vps75: 5

How did O=[N+]([O-])c1ccc(C2CC(c3ccccc3)=Nc3ccccc3S2)cc1 (centres undefined) do in these assays?
SKKanGAS inh: -2; Platelet DG rel: 5; PHOSPHO1 block: 37; TPT1 inhibitor: -2; Rtt109 Vps75: -11

Results for CC1CCN(C(=O)CCc2ccc(Oc3cc([N+](=O)[O-])cc([N+](=O)[O-])c3)cc2)CC1 ?
SKKanGAS inh: 5; WT yeast gro inh: 65*; Platelet DG rel: 17; PHOSPHO1 block: -4; TPT1 inhibitor: 2; Rtt109 Vps75: 13

What do the screens show for `Cc1ccc([N+](=O)[O-])c(-c2n[nH]c(=S)n2-c2cccc(Cl)c2)c1`?
SKKanGAS inh: 5; Platelet DG rel: -11; PHOSPHO1 block: 88*; TPT1 inhibitor: -5; Rtt109 Vps75: 6

What do the screens show for `CN1CCc2nc3sc(C(=O)C45CC6CC(CC(C6)C4)C5)c(N)c3cc2C1`?
WT yeast gro inh: 11; PHOSPHO1 block: 81*; TPT1 inhibitor: 14; Rtt109 Vps75: 8

Results for Cc1ccc2nc(N(CCCN(C)C)C(=O)CCc3ccccc3)sc2c1 ?
SKKanGAS inh: 3; WT yeast gro inh: 94*; Platelet DG rel: -8; PHOSPHO1 block: -9; TPT1 inhibitor: 6; Rtt109 Vps75: -2

How did Cc1ccccc1NC(=S)NC1CCCC1 do in these assays?
SKKanGAS inh: 0; Platelet DG rel: -7; TPT1 inhibitor: 1; Rtt109 Vps75: -6

What do the screens show for `COC(=O)Nc1ccc2c(c1)N(C(=O)CCN1CCN3CCCC3C1)c1ccccc1S2` (centres undefined)?
SKKanGAS inh: 6; WT yeast gro inh: 14; Platelet DG rel: 7; PHOSPHO1 block: 66*; TPT1 inhibitor: 3; Rtt109 Vps75: 8

What do the screens show for `Cc1nn(-c2ccccc2)c(Cl)c1/C=N/Nc1ccc(S(=O)(=O)Nc2ccccc2C(=O)O)cc1[N+](=O)[O-]`?
SKKanGAS inh: 119*; WT yeast gro inh: 20; Platelet DG rel: -2; PHOSPHO1 block: 40; TPT1 inhibitor: 2; Rtt109 Vps75: -5

What do the screens show for `CCOC(=O)Cc1c(C)nc2c(-c3cccc(Br)c3)c[nH]n2c1=O`?
SKKanGAS inh: 95*; WT yeast gro inh: 4; Platelet DG rel: -4; PHOSPHO1 block: -29; TPT1 inhibitor: 0; Rtt109 Vps75: -9

How did CCOCCCNC(=O)/C(C#N)=C/c1ccc(-c2ccc(S(=O)(=O)N3CCOCC3)cc2)o1 do in these assays?
SKKanGAS inh: 9; WT yeast gro inh: 10; Platelet DG rel: -7; PHOSPHO1 block: 2; TPT1 inhibitor: 4; Rtt109 Vps75: 2

Results for CC1=C(C(=O)O)N2C(=O)C(NC(=O)c3nn(C)c(C)c3Cl)C2SC1 (centres undefined) ?
SKKanGAS inh: -15; WT yeast gro inh: -1; Platelet DG rel: -4; PHOSPHO1 block: -16; TPT1 inhibitor: 0; Rtt109 Vps75: -27

Results for S=C(NNc1ccc2ccccc2c1)NC1CCCCC1 ?
SKKanGAS inh: 16; WT yeast gro inh: 78*; Platelet DG rel: -9; PHOSPHO1 block: -22; TPT1 inhibitor: 0; Rtt109 Vps75: 7

What do the screens show for `O=C(N/N=C/c1ccc(O)cc1)c1nc(-c2ccccc2)n(-c2ccccc2)n1`?
SKKanGAS inh: -8; WT yeast gro inh: -9; Platelet DG rel: 23; PHOSPHO1 block: 16; TPT1 inhibitor: -1; Rtt109 Vps75: 3

Results for CSc1nc2sc(-c3ccccc3)cc2c(=O)n1N ?
SKKanGAS inh: 15; WT yeast gro inh: 41; Platelet DG rel: 115*; PHOSPHO1 block: 4; TPT1 inhibitor: 4; Rtt109 Vps75: -9

How did CC(C)(C)/C(O)=C/c1nc2ccccc2[nH]c1=O do in these assays?
SKKanGAS inh: -10; WT yeast gro inh: -17; Platelet DG rel: -15; PHOSPHO1 block: 3; TPT1 inhibitor: 0; Rtt109 Vps75: -5

How did Cc1ccc(N2CCN(S(=O)(=O)c3nnc(NC(=O)c4ccco4)s3)CC2)cc1 do in these assays?
SKKanGAS inh: 30; Platelet DG rel: 8; PHOSPHO1 block: 12; TPT1 inhibitor: -1; Rtt109 Vps75: -9

How did S=c1nc(-c2ccccc2)oc2c1CCCC2 do in these assays?
SKKanGAS inh: 11; WT yeast gro inh: 12; Platelet DG rel: -2; PHOSPHO1 block: -33; TPT1 inhibitor: -2; Rtt109 Vps75: -14

Results for Cc1ccc(CC(NC(=O)c2ccc(C)cc2)C(=O)O)cc1 (centres undefined) ?
Rtt109 Vps75: 3

Results for O=C(Nc1cccc(Cl)c1N1CCCC1)c1cc2ccccc2o1 ?
SKKanGAS inh: 73*; WT yeast gro inh: 55; Platelet DG rel: -4; PHOSPHO1 block: -38; TPT1 inhibitor: -7; Rtt109 Vps75: -3

Results for O=c1cc(-c2ccccc2Cl)oc2ccc([N+](=O)[O-])c(O)c12 ?
SKKanGAS inh: 87*; WT yeast gro inh: 64*; Platelet DG rel: 0; PHOSPHO1 block: -4; TPT1 inhibitor: -4; Rtt109 Vps75: 8

How did O=C(NCC1CCCO1)c1cc2c([nH]c3ccccc32)c(-c2cccc(Cl)c2)n1 (centres undefined) do in these assays?
SKKanGAS inh: 50*; Platelet DG rel: 2; PHOSPHO1 block: 3; TPT1 inhibitor: -1; Rtt109 Vps75: 3

What do the screens show for `O=C(/C=C/c1cc(Br)ccc1F)OCC(=O)N1CCOCC1`?
Rtt109 Vps75: -13

Screening data as filed in PubChem.
